# High-throughput results: PubChem BioAssay, National Center for Advancing Translational Sciences (NCATS)
# In the library only some 3% were active in any assay of this set; here they are far more common.
# OvCa metastasis = Primary qHTS assay for Inhibitors of ovarian cancer metastasis using an organotypic tumor microenvironment (TME) model | SKOV3ip1-GFP adhesion/invasion on 3D omental model, fluorescence | Potency, µM (series often up to 45.8 µM), hits mostly inhibitors | 0.1% of 46,000 active; further: nearly all actives have a fitted effect of over 65% in size
#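 Adhesion/invasion was scored as fixed GFP-labeled SKOV3ip1 cell counts (488/509 nm), normalized to DMSO and tomatine controls. Cancer cells in serum-free medium, with four compound doses (0.36-46 umol/L), sat 2 hr at RT then 16 hr at 37 C on a 48 hr fibroblast/mesothelial/ECM culture.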
# S16 viability = Cell viability qHTS assay in S16 Pmp22-F2sN cells; Potency, µM (titrated, usually from 57.5 µM), actives largely listed as cytotoxic; 0.48% of 43,000 active; AID 1508642, 2021; S16 Pmp22-F2sN Schwann cells viability, CellTiter-Glo, 24 h; further: nearly all actives have a fitted effect of over 65% in size
#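 Used to flag compounds lowering reporter output through toxicity, this quantitative HTS measures ATP-based CellTiter-Glo luminescence in S16 Pmp22-F2sN Schwann cells after 24 h compound exposure at 37C.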
# p53null 39C tox = qHTS Screen for Compounds that Selectively Target Cancer Cells with p53 Mutations: Cytotoxicity of p53 Null Cells at the Nonpermissive Temperature; 0.97% of 55,000 active; H1299 p53-null (neo) cells, 39C, ATPlite viability, 24 h; Potency, µM (top dose mostly 46.1 µM), most hits filed as cytotoxic; further: nearly all actives have a fitted effect of over 50% in size
#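 Temperature-shift cytotoxicity format: compound titrations on p53-null or A138V-expressing H1299 cells held 24 hr at 39C, cell ATP then measured, AC50 from Hill model.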
# mTORC1 inh = Acumen qHTS Assay for Inhibitors of the mTORC1 Signaling Pathway in MEF (Tsc2-/-, p53-/-) Cells: Sytravon. Potency, µM (doses to about 38.3 µM), most hits filed as inhibitors. 0.78% of 44,000 active. Tsc2-/- p53-/- MEF, phospho-rpS6 immunofluorescence/PI, 24 h. AID 493208, 2011; further: nearly all actives have a fitted effect of over 50% in size
#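 Tsc2-/-, p53-/- MEFs (empty-vector stable line) in DMEM + 10% FBS were treated with compounds 24 h at 37 degree Celsius, fixed, and immunostained for phospho-rpS6 (Alexa-488) with propidium iodide counterstain. Laser-scanning cytometry gave % positive cells, normalized against 7.5 nM rapamycin and DMSO.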
# PMP22 txn prim = Cell-based coincidence reporter assay to measure PMP22 gene transcription in S16 Pmp22-F2sN cells - Primary screen. S16 Pmp22-F2sN Schwann cells (luciferase reporters placed in the Pmp22 gene), FLuc/NLuc coincidence luminescence, 24 h. Potency, µM (titrated, usually from 57.5 µM), most hits filed as inhibitors. 2% of 43,000 active. AID 1508649, 2021; active means clear falling dose curves in both reporters; inconclusive means both reporters move, but less clearly or upward; inactive means either reporter flat; the % is the NLuc reporter signal
#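 Schwann cells carrying the coincidence reporter were exposed to library compounds for 24 h at 37C, then lysed and read for FLuc and, after quenching, NLuc luminescence on a CCD imager.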
# p53null 32C kill = qHTS Screen for Compounds that Selectively Target Cancer Cells with p53 Mutations: Cytotoxicity of p53 Null Cells at the Permissive Temperature; H1299-neo p53 null cells, ATP luminescence, 24 h, 32C; Potency, µM (doses to about 46.1 µM), most hits filed as cytotoxic; 0.62% of 55,000 active; AID 903, 2007; further: nearly all actives have a fitted effect of over 55% in size
#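 Luminescent ATP readout gave cell viability of p53-null H1299-neo cells after a 24 h compound exposure at the permissive 32C. Titrations ran up to 46 uM, and AC50s were fitted with the standard Hill equation.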
# NLuc saturating = Biochemical NLuc saturation counterscreen for small molecule modulators of PMP22 gene expression - Nano-Glo assay | shares compounds with PMP22 txn prim | Secreted NLuc enzyme (filtered S16 cell medium), Nano-Glo luminescence | Potency, µM (top dose mostly 57.5 µM), most hits filed as inhibitors | 4% of 690 active
# NLuc Km ctr = Biochemical coelenterazine-based NLuc counterscreen for small molecule modulators of PMP22 gene expression - Km assay; secreted NLuc enzyme, coelenterazine luminescence, Km conditions; Potency, µM (top dose mostly 57.5 µM), usual class: inhibitors; 5% of 690 active; shares compounds with PMP22 txn prim
# FLuc ctr PMP22 = Biochemical FLuc counterscreen for small molecule modulators of PMP22 gene expression. shares compounds with PMP22 txn prim. AID 1508640, 2021. purified P. pyralis FLuc, luminescence, 10 min. 690 tested, under 10 active. Potency, µM (doses to about 57.5 µM), usual class: inhibitors
# Target sequence (P08659 whole entry, looked up): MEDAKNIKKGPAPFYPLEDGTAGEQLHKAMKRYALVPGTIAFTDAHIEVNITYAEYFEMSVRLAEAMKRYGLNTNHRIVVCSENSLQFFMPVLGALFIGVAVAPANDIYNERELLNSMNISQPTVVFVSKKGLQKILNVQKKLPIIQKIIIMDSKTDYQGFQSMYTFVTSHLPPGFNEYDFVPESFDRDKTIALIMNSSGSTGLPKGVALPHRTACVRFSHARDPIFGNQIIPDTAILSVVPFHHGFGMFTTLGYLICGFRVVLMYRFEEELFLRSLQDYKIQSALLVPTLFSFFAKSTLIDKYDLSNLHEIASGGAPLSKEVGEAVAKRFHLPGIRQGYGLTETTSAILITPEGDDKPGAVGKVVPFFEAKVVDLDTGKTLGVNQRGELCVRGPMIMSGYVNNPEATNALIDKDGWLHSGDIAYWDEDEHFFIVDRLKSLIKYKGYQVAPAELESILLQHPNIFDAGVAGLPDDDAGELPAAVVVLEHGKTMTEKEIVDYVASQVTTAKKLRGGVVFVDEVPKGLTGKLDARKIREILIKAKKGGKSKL
# S16 F2sN tox cnf = Cell viability qHTS assay in S16 Pmp22-F2sN cells - Confirmatory screen | shares compounds with PMP22 txn prim | S16 Schwann cells viability, CellTiter-Glo ATP luminescence, 24 h | Potency, µM (top dose mostly 57.5 µM), actives largely listed as cytotoxic | 7% of 690 active | AID 1508641, 2021
# PMP22 txn conf = Cell-based coincidence reporter assay to measure PMP22 gene transcription in S16 Pmp22-F2sN cells - Confirmatory screen | shares compounds with PMP22 txn prim | S16 Schwann cells Pmp22-F2sN, dual luciferase, 24 h | Potency, µM (top dose mostly 57.5 µM), actives largely listed as inhibitors | 22% of 690 active | AID 1508646, 2021; active means clear falling dose curves in both reporters; inconclusive means both reporters move, but less clearly or upward; inactive means either reporter flat; the % is the FLuc reporter signal
# PMP22 HiBiT cnf = Cell-based HiBiT reporter assay to measure PMP22 protein expression in S16 Pmp22-HiBiT cells - Confirmatory screen; shares compounds with PMP22 txn prim; S16 Schwann cells Pmp22-HiBiT, luminescence, 48 h; Potency, µM (series often up to 27.9 µM), usual class: inhibitors; 95 tested, under 10 active; AID 1508647, 2021
# Target sequence (P25094 whole entry, looked up): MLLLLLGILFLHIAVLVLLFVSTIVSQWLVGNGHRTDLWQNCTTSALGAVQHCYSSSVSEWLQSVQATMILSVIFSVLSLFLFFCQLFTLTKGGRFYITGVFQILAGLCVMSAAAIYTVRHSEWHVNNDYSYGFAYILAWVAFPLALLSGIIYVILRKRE
# Numbers stand for hits; . = inactive; ? = inconclusive; / = no result given. Unless noted, the call rests on the fitted dose curve; in most records, active means well fitted curve in the direction sought with a large enough effect; inconclusive means small, poorly fitted or top-dose-only effect, or another doubt; inactive means no such curve, though single readings can be large; an effect the other way counts as inactive or inconclusive.
SMILES,OvCa metastasis,S16 viability,p53null 39C tox,mTORC1 inh,PMP22 txn prim,p53null 32C kill,NLuc saturating,NLuc Km ctr,FLuc ctr PMP22,S16 F2sN tox cnf,PMP22 txn conf,others
COc1ccc(C)cc1NC(=O)c1cc(S(=O)(=O)N2CCN(c3cccc(C)c3C)CC2)ccc1F,.,.,.,?,?,.,.,.,.,.,.,
CC(C)OCCCNc1sc(S(=O)(=O)c2ccccc2)nc1S(=O)(=O)c1ccc(Cl)cc1,.,.,.,.,?,.,/,/,/,/,/,
CC(=O)Nc1cc(NC(C)=O)cc(-c2nc3ccccc3[nH]2)c1,?,?,.,.,7.27µM,.,?,?,.,.,.,
CN(C)C1CCN(C(=O)c2ccc(NC(=O)Nc3nc(N4CCOCC4)nc(N4CCOCC4)n3)cc2)CC1,.,/,/,/,/,/,/,/,/,/,/,
Cc1ccc2occ(CC(=O)Nc3ccc(S(N)(=O)=O)cc3)c2c1,.,.,.,.,.,.,/,/,/,/,/,
CCc1ccc(Nc2nc3c(S(=O)(=O)c4cccc(Cl)c4)nnn3c3ccsc23)cc1,.,.,.,.,?,.,/,/,/,/,/,
CCCCN(C)CCCNC(=O)c1ccc2nc(N3CCCCC3)sc2c1,.,.,.,.,.,.,/,/,/,/,/,
COc1ccc(-c2oc3c(CC=C(C)C)c(O)cc(O)c3c(=O)c2O)cc1,.,/,/,/,/,/,/,/,/,/,/,
Cc1cc(C)cc(NC(=O)c2nnn(Cc3cccc(Br)c3)c2N)c1,.,.,.,.,?,.,/,/,/,/,/,
CCOc1ccccc1NC(=O)C1CCN(S(=O)(=O)c2c(C)noc2/C=C/c2ccco2)CC1,.,.,.,.,9.46µM,.,?,.,.,.,.,
O=C(NCCCN1CCN(c2ccc(F)cc2)CC1)c1cc2c(Cl)nc3ccccc3c2s1,.,.,.,.,14.1µM,.,.,.,.,.,?,PMP22 HiBiT cnf=.
COc1ccc(C(=O)Nc2cc3cc(Cl)ccc3oc2=O)cc1OC,.,.,.,.,.,.,/,/,/,/,/,
CCCSc1ncc(Cl)c(C(=O)Nc2ccc(S(=O)(=O)N3CCCCC3C)cc2)n1 (centres undefined),.,?,.,.,10.8µM,.,.,.,.,.,?,
CCOc1ccc2oc(=O)cc(CN3CCN(Cc4ccc(F)cc4)CC3)c2c1,.,?,.,.,14.1µM,.,.,.,.,.,.,
CCOC(=O)c1cccc(NC(=O)c2cc3cc4ccc(C)cc4nc3s2)c1,.,.,.,.,11.3µM,.,.,.,.,?,19.3µM,
CCc1ccc2nc(N3CCN(C(=O)C4CC4)CC3)sc2c1,.,.,.,.,.,.,/,/,/,/,/,
O=C(NCCCN1CCN(c2ccccc2)CC1)c1ccc2nc(Cc3ccccc3)oc2c1,.,?,.,.,?,.,/,/,/,/,/,
COc1ccc(-c2noc(CSc3nnc(-c4ccncc4)n3-c3ccc(C)cc3)n2)cc1,.,.,.,.,8.9µM,.,?,?,.,.,3.7µM,PMP22 HiBiT cnf=?
CCOC(=O)c1ccc(N2C(=O)c3n[nH]c(-c4ccco4)c3C2c2ccc(O)c(OC)c2)cc1 (centres undefined),.,.,?,?,11.3µM,.,?,?,.,.,19.3µM,
COc1cc(C(=O)NCC(c2ccco2)S(=O)(=O)c2cccs2)cc(OC)c1OC (centres undefined),.,?,.,.,.,.,/,/,/,/,/,
COc1ccc(C=Cc2cc(OC)c(OC)c(OC)c2)cc1NC(=O)[C@H](N)CO,.,/,/,/,/,/,/,/,/,/,/,
CC(=O)Nc1cccc(-c2nnc(SCC(=O)c3cc([N+](=O)[O-])ccc3Br)o2)c1,.,?,?,?,12.1µM,.,10.9µM,12.2µM,?,.,17.2µM,
CCOc1cc(CNc2ccc(O)cc2)cc(Br)c1OCc1ccccc1,.,?,?,.,8.54µM,.,?,?,.,.,14.5µM,PMP22 HiBiT cnf=.
CCOc1cc(CNc2ccc(O)cc2)ccc1OCc1ccc(Cl)cc1,.,?,?,?,7.81µM,.,17.2µM,19.3µM,?,.,.,
